Inconclusive results are not listed. Where a call stands in place of a potency, no number is given. Calls of active or inactive are those of the source. Calls come from the whole dose curve; as a rule, active = well fitted activation curve with a large enough effect; inconclusive = small, poorly fitted or top-dose-only effect; inactive = no such curve, though single readings can be large or run the other way.

Sequence of D(1A) dopamine receptor (Homo sapiens) (P21728 whole entry, looked up): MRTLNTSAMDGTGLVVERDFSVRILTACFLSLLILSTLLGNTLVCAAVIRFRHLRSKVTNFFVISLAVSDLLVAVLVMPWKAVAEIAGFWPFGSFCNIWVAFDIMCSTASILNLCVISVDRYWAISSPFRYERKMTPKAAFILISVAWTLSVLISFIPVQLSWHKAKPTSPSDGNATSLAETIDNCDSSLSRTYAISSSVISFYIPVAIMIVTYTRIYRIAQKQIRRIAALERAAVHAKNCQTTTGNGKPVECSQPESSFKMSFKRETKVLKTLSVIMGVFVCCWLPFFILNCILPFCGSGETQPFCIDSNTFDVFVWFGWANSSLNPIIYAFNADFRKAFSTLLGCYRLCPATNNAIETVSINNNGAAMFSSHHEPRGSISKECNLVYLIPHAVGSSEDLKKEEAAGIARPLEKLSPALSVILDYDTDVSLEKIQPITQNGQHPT

In this experiment the target is D(1A) dopamine receptor (Homo sapiens) (UniProt P21728). Briefly: HTS Assay for Allosteric Agonists of the Human D1 Dopamine Receptor: Primary Screen for Potentiators (AID 488982). The following applies: HEK293 T-REx D1 inducible cells, calcium flux, kinetic fluorescence; series mostly up to 8.37 µM. An excerpt:
Dopamine receptors (DARs) are involved in the etiology and/or therapy of a number of neuropsychiatric and endocrine disorders. For instance, all receptor-based antiparkinsonian drugs work via stimulating the […] DAR subtype whereas all FDA-approved antipsychotic agents are antagonists of this receptor. […] There are three different types of allosteric modulators that we are seeking, two of which will stimulate or augment receptor signaling, allosteric agonists and potentiators, while the third, allosteric antagonists, will attenuate receptor signaling. The present primary screening assay measures compound agonism by tracking calcium flux in a […], inducible Hek293 Trex D1 cell line.
Freshly passaged cells are plated in 1536 well black, clear bottom plates at a density of 4000 cells/well in 3 ul of complete media containing 1x tetracycline inducer. After an overnight incubation at 30 C in 5% CO2, cells are loaded with 2 ul of the no wash Calcium Assay Kit (ABD Bioquest) and incubated at room temperature for 30 to 90 minutes. A 10 cycle (1 second/cycle) baseline measurement is taken and then the FDSS online 1536 pintool delivers 23 nl of compound library (as well as dopamine controls) to the plate. The plate is measured for kinetically at 1 cycle/sec for 180 seconds and is considered to be the agonist portion of the assay (eg, compounds which activate a positive calcium response during this portion are flagged as potential agonists). Following the 180 second read, 1 ul of an EC20 of dopamine is delivered by an onboard pipette head. Measurements are taken kinetically for an additional 180 seconds.
Background: Calcium flux is commonly read through the fluorescence of an indicator in the cells.
Take `NCC(O)(CS(=O)(=O)O)c1ccc(Cl)cc1` (stereo not given): the Potency entry was “inactive”.

For `CC(=O)/C(C)=N/O`, the Potency result was “inactive”.

Turning to `S=C(S)N1CCCC1`, the Potency entry is “inactive”.

Consider `CC1=C(C(=O)O)N2C(=O)[C@@H](NC(=O)C(N)C3=CCC=CC3)[C@H]2SC1` (stereo not given in full), for which the Potency result is “inactive”.

As to `NCCCCN`, the Potency result is “inactive”.

Regarding `Nc1nc2c(cnn2CCc2ccccc2)c2nc(-c3ccco3)nn12`, the Potency result was “inactive”.

With `CC(C)(C)c1cc(/C=C(\C#N)C(N)=S)cc(C(C)(C)C)c1O`, the Potency entry is “inactive”.

`CN1CCC2(CCN3CCc4c(oc5ccccc45)C3C2)N(C)C1=O` (stereo not given): the Potency entry was “inactive”.

In the case of `COC(=O)[C@H](NC(=O)c1cc(-c2ccccc2)nc2ccccc12)c1ccccc1`, the Potency entry is “inactive”.

Turning to `CN(C)S(=O)(=O)c1ccc2c(c1)/C(=C/c1cc3c([nH]1)CCCC3)C(=O)N2`, the Potency entry was “inactive”.

Take `COc1ccccc1N1CCN(CCCCN2C(=O)c3ccccc3C2=O)CC1`: the Potency result is “inactive”.

Consider `NCCC1CCCC(CCN)N1` (stereo not given), for which the Potency result is “inactive”.

Consider `C[C@@H](NCCc1ccc(O)cc1)[C@@H](O)c1ccc(O)cc1`, for which the Potency entry was “inactive”.

As to `O=C1OC(=O)C2C3CCC(O3)C12` (stereo not given), the Potency entry was “inactive”.

With `O=c1[nH]c(=S)[nH]c(-c2ccccc2)c1Cc1c(O)ccc2ccccc12`, the Potency result is “inactive”.

Consider `CC(=O)C(C)=O`, for which the Potency entry is “inactive”.

As for `CSC(=N)N`, the Potency entry was “inactive”.

Consider `N[C@@H](Cc1ccc(F)cc1)C(=O)O`, for which the Potency entry was “inactive”.

Regarding `c1ccc(C(NCCNC(c2ccccc2)c2ccccc2)c2ccccc2)cc1`, the Potency entry is “inactive”.

`CNc1ncnc2c1ncn2[C@H]1C[C@H](OP(=O)(O)O)[C@@H](COP(=O)(O)O)O1`: the Potency result was “inactive”.

`N=C(N)SCCN`: the Potency result is “inactive”.

As for `CC(=O)O[C@H]1Cc2ccccc2N(C(N)=O)c2ccccc21`, the Potency result is “inactive”.

As to `CCCCOc1cc(CC2CNC(=O)N2)ccc1OC` (stereo not given), the Potency entry is “inactive”.

Turning to `O=[N+]([O-])c1cccc2c(Br)[nH]nc12`, the Potency result was “inactive”.

With `COc1ccccc1N1CCN(CCN(C(=O)c2ccc(F)cc2)c2ccccn2)CC1`, the Potency result is “inactive”.

`CC(N)=NCCCC[C@@H](N)C(=O)O`: the Potency result was “inactive”.

Consider `O=c1cc(-c2ccccc2)[nH]c2nc(Cl)ccc12`, for which the Potency result is “inactive”.

As for `COCc1nc2c([nH]1)c(=O)n(C)c(=O)n2CC(C)C`, the Potency entry is “inactive”.

`CC(=O)NNC(=O)N1Cc2ccccc2Oc2ccc(Cl)cc21`: the Potency entry was “inactive”.

For the compound `CCSC(=N)N`, the Potency result was “inactive”.

For the compound `Cc1ccccc1/C=C/C1=NCCN1`, the Potency result is “inactive”.

On to `NCCS(=O)O`, for which the Potency result is “inactive”.

In the case of `CCCn1c(=O)c(C)cn2nc(N)nc12`, the Potency entry was “inactive”.

With `CC#CCOC(=O)c1c(C)nc2sc3c(c2c1N)CCC(O)C3` (stereo not given), the Potency result is “inactive”.

Regarding `Cc1ccc2c(c1)C(N1CCN(C)CC1)=Nc1cccnc1N2`, the Potency result was “inactive”.

For the compound `NC[C@@H]1O[C@H](c2ccccc2)Cc2c1ccc(O)c2O`, the Potency result was “inactive”.

For the compound `C=CCNc1ncnc2ccc(Br)cc12`, the Potency entry is “inactive”.

In the case of `C=CCN1CCc2cc(O)c(O)cc2C(c2ccccc2)C1` (stereo not given), the Potency entry was “inactive”.

As to `N=C(N)c1ccc(N)cc1`, the Potency result is “inactive”.

On to `CN1C2CCC1CC(OC(c1ccccc1)c1ccccc1)C2` (stereo not given), for which the Potency result is “inactive”.

The values above are taken from PubChem BioAssay (NCATS).
